The results in this text go back to PubChem BioAssay AID1570 (National Center for Advancing Translational Sciences (NCATS), 2009).

Inconclusive results are not listed. A call without a number means that no potency is given here. Calls of active or inactive are those of the source. The call rests on the fitted dose curve; in most records, active means well fitted inhibition curve with a large enough effect; inconclusive means small, poorly fitted or top-dose-only effect, or effect the other way; inactive means flat fitted curve, though single readings scatter.

In the test the target is Thyroid hormone receptor beta (Homo sapiens) (UniProt P10828). Nature of the test: Concentration Response Confirmation Assay for Inhibitors of the Interaction of Thyroid Hormone Receptor and Steroid Receptor Coregulator 2, Fluorescein Fluoroprobe. The text has this: NIH Molecular Libraries Probe Production Network [MLPCN] NIH Chemical Genomics Center [NCGC] MLPCN Grant: DK058080 Assay Provider: R. Kip Guy, St. Jude Children's Research Hospital NCGC Assay Overview: Thyroid receptor (TR) regulates many homeostatic processes including basal metabolism, cardiovascular function, body weight, and lipid trafficking. TR modulators are potential therapeutics for obesity and hyperlipidemias but current thyroid analogs have undesirable side effects, particularly cardiac stimulation. To identify inhibitors that specifically prevent the interaction of TR with the steroid receptor coregulator 2 (SRC2), a fluorescence polarization assay was screened (Arnold et al., 2006). […] Small molecule inhibitors that block the interaction of TR and SRC2 are detected by a decrease in fluorescence polarization. […]
Chain of Thyroid hormone receptor beta (Homo sapiens) (P10828 whole entry, looked up): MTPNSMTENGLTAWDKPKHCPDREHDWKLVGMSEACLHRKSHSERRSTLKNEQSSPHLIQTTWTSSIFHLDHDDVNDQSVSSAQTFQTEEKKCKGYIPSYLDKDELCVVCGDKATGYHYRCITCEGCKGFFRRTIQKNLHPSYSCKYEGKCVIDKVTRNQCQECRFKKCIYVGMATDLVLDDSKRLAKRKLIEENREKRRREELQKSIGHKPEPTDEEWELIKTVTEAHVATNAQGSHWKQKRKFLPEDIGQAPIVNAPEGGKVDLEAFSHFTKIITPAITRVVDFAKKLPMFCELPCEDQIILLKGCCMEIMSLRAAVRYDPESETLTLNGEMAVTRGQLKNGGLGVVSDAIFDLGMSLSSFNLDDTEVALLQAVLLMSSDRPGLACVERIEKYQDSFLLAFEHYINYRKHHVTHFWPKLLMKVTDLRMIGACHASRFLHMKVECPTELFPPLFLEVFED
NCGC Assay Protocol Summary: Five uL/well 0.6 uM TRbeta and 20 nM SRC2 Fluorescein in protein buffer (20mM Tris hydrochloride, 100mM NaCl, 10% glycerol, 1mM EDTA, 0.01% NP-40, 1mM DTT, 1uM T3 and 5% DMSO) was dispensed into black solid 1536-well plates (Grenier) using a solenoid-based dispenser. […] The plates were read by an Envision (Perkin Elmer) to detect fluorescence polarization of SRC2 Fluorescein (480 nm excitation and 535 nm emission). […]

In the case of `CCn1nc(-c2cccs2)nc2c(=O)n(C)c(=O)nc1-2`, the Potency result is “inactive”.
The same measure for `COP(=S)(OC)Oc1ccc([N+](=O)[O-])cc1`: 14.1 µM (active).
